Measurements taken from the supplement of paper PMC12636033.
± gives the standard deviation of the averaged measurements. Over roughly 33,000 sequences, “E-score (rank enrichment, -0.5 to 0.5)” has its median near -0.0075; the highest 2% begin near 0.23. The sample holds the highest values, similar sequences and a random draw of the others, so the mix is not that of the screen.

system: WT Max(13-93) synthetic (M65Nle); experiment: PBM 8-mer E-score (E-score (rank enrichment, -0.5 to 0.5)); higher = stronger preferential binding
Protocol: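 Protein binding microarray (universal PBM chip covering all 10-mers in fixed probe flanks) with chemically synthesized human Max(13-93) bHLH-LZ analogs (not full-length Max) bearing noncanonical residues (hArg, Tha, Aib, Nle at 65) and aromatic Cys staples. Read-out per 8-mer (and its reverse complement): E-score (rank-based enrichment, -0.5 to 0.5) and Z-score of median probe intensity.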

Row | Sequence | PBM 8-mer E-score
1 | GATAGGTA | 0.24 ± 0.073
2 | CCAACTTC | 0.0001 ± 0.0037
3 | CAATAACG | 0.0031 ± 0.057
4 | CTATCTCC | -0.00138 ± 0.076
5 | AGTACACG | 0.233 ± 0.032
6 | GCTCCTTA | -0.0526 ± 0.048
7 | AGCACGTA | -0.0146 ± 0.12
8 | CAACCACG | 0.301 ± 0.041
9 | ATTGAAAA | 0.254 ± 0.087
10 | AGATGTGC | 0.0526 ± 0.076
11 | ATTACTAC | 0.264 ± 0.03
12 | CTGAGGAA | -0.111 ± 0.035
13 | CAATGTGG | 0.133 ± 0.072
14 | AAATGTGT | 0.224 ± 0.085
15 | CTGTATTA | 0.138 ± 0.0022
16 | TCGTGTAA | 0.1 ± 0.05
17 | AATATACT | 0.104 ± 0.069
18 | ACCACATC | 0.0678 ± 0.067
19 | CGTGTGTA | 0.24 ± 0.067
20 | GTAGGTAA | 0.232 ± 0.042
21 | GCTATATA | 0.146 ± 0.04
22 | AGATGACT | -0.172 ± 0.045

Row | Sequence | PBM 8-mer E-score
23 | CACGGTAG | -0.0473 ± 0.022
24 | AGGAGCAA | -0.034 ± 0.032
25 | GCCCCGAC | -0.0997 ± 0.092
26 | GAGTCCCA | -0.0366 ± 0.0061
27 | TGACAACA | 0.0331 ± 0.06
28 | AATTTATC | 0.15 ± 0.049
29 | ACCATATA | 0.248 ± 0.043
30 | CAATCCAG | 0.0833 ± 0.0029
31 | CGACCCAG | -0.168 ± 0.1
32 | AAGTTAAC | 0.18 ± 0.0042
33 | ATCACGTG | 0.481 ± 0.006
34 | GACAGTAC | 0.0423 ± 0.12
35 | AATGTGCG | 0.115 ± 0.0056
36 | ACGTGGGG | 0.164 ± 0.08
37 | AAGTATAC | 0.246 ± 0.014
38 | CTACATTC | 0.0193 ± 0.054
39 | ATCACACC | 0.0527 ± 0.072
40 | AACGTGCC | 0.0848 ± 0.0026
41 | ACATATAG | 0.0953 ± 0.059
42 | CGCGTGAG | 0.0752 ± 0.04
43 | GCACGTGA | 0.4391 ± 0.0016
44 | GTAAAATA | 0.0829 ± 0.0054

Row | Sequence | PBM 8-mer E-score
45 | AGACGTAG | 0.0572 ± 0.041
46 | ATTTTATA | 0.229 ± 0.058
47 | GCTTCCCA | -0.0247 ± 0.11
48 | ACGCGCGC | 0.0593 ± 0.05
49 | CTGTGATA | -0.0471 ± 0.032
50 | GTGTATTA | 0.247 ± 0.035
51 | ACCACATA | 0.00899 ± 0.073
52 | ACGTGACG | 0.321 ± 0.039
53 | AAATCAAC | 0.129 ± 0.0028
54 | GAGAGCTA | 0.1 ± 0.073
55 | GCGTGCTA | 0.197 ± 0.0073
56 | TCGGGAGA | -0.0551 ± 0.06
57 | CTTTCCAC | 0.196 ± 0.17
58 | CGTGCACG | 0.293 ± 0.049
59 | CCAAACTA | 0.165 ± 0.012
60 | GCATAATA | 0.195 ± 0.12
61 | CAAGCATA | 0.104 ± 0.034
62 | GGACTGAC | -0.163 ± 0.079
63 | ATAAAAGG | 0.0572 ± 0.12
64 | ACGGGATG | -0.083 ± 0.16
65 | AACATGCC | 0.093 ± 0.12
66 | CCTACTGA | 0.0748 ± 0.039

Row | Sequence | PBM 8-mer E-score
67 | CATGATGC | 0.124 ± 0.073
68 | ACAAAAAT | 0.111 ± 0.084
69 | AATGGCAT | 0.16 ± 0.14
70 | CGCTCCAG | -0.224 ± 0.12
71 | AATTTAGC | 0.121 ± 0.065
72 | CGTTGCCA | 0.0775 ± 0.02
73 | CTATTATA | 0.0186 ± 0.0034
74 | ACGAGGCC | -0.0195 ± 0.14
75 | GTTTTAAA | 0.0916 ± 0.047
76 | CAATGTAC | 0.0304 ± 0.16
77 | CTATACAG | 0.0775 ± 0.017
78 | CGCTGCGC | -0.152 ± 0.14
79 | CACATGTG | 0.435 ± 0.007
80 | CCGCTGAC | -0.231 ± 0.04
81 | AAAAGAGT | 0.0215 ± 0.025
82 | AACAGATT | -0.0422 ± 0.079
83 | AAAACACG | 0.193 ± 0.049
84 | CTGAAAAA | -0.141 ± 0.0094
85 | GCATAGTA | 0.0884 ± 0.0015
86 | ATTTTATG | 0.19 ± 0.12
